Some test systems named below: HCT-15 colon; HT29 colon; SNB-75 CNS; SNB-19 CNS; U251 CNS; PC-3 prostate; SK-MEL-5 melanoma; UACC-62 melanoma; SK-MEL-28 melanoma; SK-MEL-2 melanoma; EKVX NSCLC; SN12C renal; UO-31 renal; TK-10 renal; ACHN renal; CAKI-1 renal; A498 renal; CCRF-CEM leukemia; MOLT-4 leukemia; LOX IMVI melanoma.
What all share (experiment): NCI-60 one-dose screen, 48 h (100 = growth as untreated, 0 = no growth, -100 = all killed)
What all share (settings): 10 µM unless noted

The panel holds about 83,000 compounds, 20% with a hit somewhere; the sample as a whole holds those more often.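 In brief: 96-well plates, 48 h treatment, single concentration, percent growth endpoint.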 A number with no mark means an inactive call. Calls of active or inactive are those of the source. The calls were made as follows: active = growth percent below 10; inactive = the rest.

Take `CC(C)=CCc1cc(O)c(O)c2oc3cc(O)cc(O)c3c(=O)c12`: the growth in the assay with HCT-15 colon is 22.3%; with HT29 colon it was 91.7%; in the assay with SNB-75 CNS it was 60.2%; with SNB-19 CNS, 52.6%; in the assay on U251 CNS it was 41%; in the assay on PC-3 prostate, 68.8%. Moreover, the growth was 56.1% with SK-MEL-5 melanoma; 54% in the assay with UACC-62 melanoma; 84.4% in the assay on SK-MEL-28 melanoma; 97.3% in the assay with SK-MEL-2 melanoma; 78.2% with EKVX NSCLC; 58.4% in the assay with SN12C renal. Besides, the growth in the assay with UO-31 renal was 45.9%; in the assay with TK-10 renal, 46.7%; in the assay on ACHN renal it was 41.5%; with CAKI-1 renal, 36.7%; in the assay on A498 renal, 101%; in the assay with CCRF-CEM leukemia, 29.5%. Moreover, the growth in the assay on MOLT-4 leukemia was 31.9%.
Consider `CCCCCCCCCCCCCCCCCCOc1cccc(CC(=O)OCC[N+](CC)(CC)CC)c1`, for which the growth is 81.3% in the assay on HCT-15 colon; 64.5% in the assay with HT29 colon; 61.9% in the assay on SNB-75 CNS; 38.3% with SNB-19 CNS; 37.6% with U251 CNS; 55.4% in the assay on PC-3 prostate. In addition, the growth in the assay on SK-MEL-5 melanoma is 29.8%; in the assay on UACC-62 melanoma, 63%; with LOX IMVI melanoma it was 56.5%; in the assay on SK-MEL-2 melanoma, 84%; in the assay on EKVX NSCLC, 77.7%; in the assay on SN12C renal, 42.8%. The growth in the assay on UO-31 renal is 86.4%; with TK-10 renal it was 67.5%; in the assay with ACHN renal, 90%; in the assay on CAKI-1 renal it was 62.7%; in the assay with A498 renal, 89.3%; in the assay on CCRF-CEM leukemia, 32.5%. For the same compound, the growth in the assay with MOLT-4 leukemia is 72%.
For `Brc1ccc(/C=C(/C2=NCCN2)n2ccc3ccccc32)cc1`, the growth was 73.7% in the assay with HCT-15 colon; 65.1% in the assay on HT29 colon; 33% in the assay with SNB-75 CNS; 85.1% in the assay on SNB-19 CNS; 65.6% with U251 CNS; 45% with PC-3 prostate. Moreover, the growth was 73.4% with SK-MEL-5 melanoma; 75.8% in the assay with UACC-62 melanoma; 100% in the assay with SK-MEL-28 melanoma; 90.9% in the assay with SK-MEL-2 melanoma; 79% with EKVX NSCLC; 73.8% in the assay with SN12C renal. Further, the growth with UO-31 renal was 37.2%; in the assay on TK-10 renal it was 68.1%; in the assay with ACHN renal, 68.7%; in the assay on CAKI-1 renal, 39.7%; in the assay on A498 renal, 87.4%; with CCRF-CEM leukemia, 59.6%. Moreover, in the assay with MOLT-4 leukemia, the growth is 9.21% (active).
Take `O=C(Oc1ccc(CO[N+](=O)[O-])cc1)c1ccccc1`: the growth was -83% (active) in the assay with HCT-15 colon; -60% (active) in the assay on HT29 colon; -97.9% (active) in the assay on SNB-75 CNS; -78.8% (active) with SNB-19 CNS; -91.2% (active) in the assay with U251 CNS; -91.7% (active) with PC-3 prostate. Moreover, the growth was -96.1% (active) in the assay with SK-MEL-5 melanoma; -76.3% (active) in the assay with UACC-62 melanoma; -87.4% (active) in the assay with LOX IMVI melanoma; -72.3% (active) with SK-MEL-2 melanoma; -99.9% (active) in the assay with EKVX NSCLC; -87.6% (active) in the assay with SN12C renal. Besides, the growth in the assay with UO-31 renal is -90.4% (active); in the assay on TK-10 renal it was -96.9% (active); with ACHN renal, -84.7% (active); with A498 renal, -71.5% (active); in the assay with CCRF-CEM leukemia, -47.4% (active); with MOLT-4 leukemia, -50.1% (active).
As for `CC1=C2[C@@H](CC1)[C@]1(C)O[C@@](C3CC3)(C[C@H]1OC(=O)CO)[C@H]2OC(=O)/C=C/c1ccccc1`, the growth is 97% in the assay with HCT-15 colon; 89.5% in the assay with HT29 colon; 88.2% with SNB-75 CNS; 90% in the assay on SNB-19 CNS; 88.3% with U251 CNS; 68% in the assay with PC-3 prostate. The growth with SK-MEL-5 melanoma was 92.9%; in the assay with UACC-62 melanoma it was 73.1%; in the assay with SK-MEL-28 melanoma it was 107%; with SK-MEL-2 melanoma, 97.2%; with EKVX NSCLC, 87.7%; in the assay with SN12C renal, 42.4%. In addition, the growth was -26% (active) in the assay with UO-31 renal; 106% with TK-10 renal; 9.75% (active) in the assay with ACHN renal; 71.4% in the assay with CAKI-1 renal; -39.1% (active) in the assay with A498 renal; 90.3% with CCRF-CEM leukemia. Further, in the assay on MOLT-4 leukemia, the growth was 77.6%.
As to `COC(=O)N/N=C/c1c[n+]([O-])c2ccccc2[n+]1[O-]`, the growth was 106% in the assay on HCT-15 colon; 106% with HT29 colon; 100% in the assay on SNB-75 CNS; 104% in the assay on SNB-19 CNS; 96.6% with U251 CNS; 86% with PC-3 prostate. For the same compound, the growth with SK-MEL-5 melanoma was 114%; with UACC-62 melanoma, 101%; in the assay on LOX IMVI melanoma, 97.7%; in the assay on SK-MEL-2 melanoma, 112%; in the assay on EKVX NSCLC it was 100%; in the assay on SN12C renal, 99.6%. Moreover, the growth in the assay with UO-31 renal is 86.6%; in the assay with TK-10 renal it was 119%; with ACHN renal, 100%; in the assay on A498 renal it was 98%; in the assay on CCRF-CEM leukemia, 94%; with MOLT-4 leukemia, 104%.
With `Fc1ccc(NC(c2ccc(F)cc2)C2CCN(CCCCc3ccccc3)CC2)cc1` (stereo not given), the growth was 29.3% with HCT-15 colon; 3.89% (active) with HT29 colon; 63.4% in the assay with SNB-75 CNS; 50% in the assay on SNB-19 CNS; 16.6% in the assay on U251 CNS; 35% in the assay with PC-3 prostate. For the same compound, the growth with SK-MEL-5 melanoma is -3.5% (active); in the assay with UACC-62 melanoma, 26%; in the assay with LOX IMVI melanoma, 11.3%; in the assay with SK-MEL-2 melanoma it was 69.6%; in the assay with EKVX NSCLC it was 52.9%; in the assay on SN12C renal, 29%. Further, the growth with UO-31 renal was 38.8%; in the assay on TK-10 renal, 49%; in the assay on ACHN renal it was 53.8%; with CAKI-1 renal, 49.1%; with A498 renal, 17.2%; with MOLT-4 leukemia it was 4.36% (active).

The values above are taken from PubChem BioAssay (NCI).
